Test results reported in PMC5540273 (PLoS ONE, 2017).

Each compound was assayed on T1, MEK3. Details: concentration: 1 μM, replicates: in singlicate; n = 1.
T1 construct: gene MAP2K3
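Further: KINOMEscan kinase panel screen.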

Compound	%Inh [%]
CCn1c(-c2cccnc2O)nc2cnccc21 [SB-736715]	14
Cl.Oc1ccc(-c2nc(-c3ccccc3)[nH]c2-c2ccncc2)cc1 [SB-428218]	0
CC(=O)Nc1nc2cnc(Nc3cc(NC(=O)c4cccc(CCC#N)c4)ccc3C)nc2s1	3
O=S(=O)(c1ccc(-c2ccnc3[nH]ccc23)cc1)N1CCCC1 [GSK846226]	0
CN1C(=O)C(Nc2ccc(Cl)c(C(=O)O)c2)=C(c2ccc(Cl)cc2)C1=O [SB-404290]	3
Fc1cc(Cl)ccc1Nc1ccnc2cc(I)ccc12 [GW551191]	0
O=c1cc(N2CCOCC2)nc2n(Cc3cccc(Cl)c3Cl)ccn12 [GSK2286295]	0
Cn1ccc2ncnc(Oc3ccc(NC(=O)Nc4ccccc4)cc3)c21	20
COc1cc(Nc2nccc(N3CCC(NC(=O)Nc4cc(C)ccc4C)C3)n2)cc(OC)c1OC (stereo not drawn) [GSK1379762]	0
CC(C)(C)c1ccc(C(=O)Nc2cn3cc(Cl)ccc3n2)cc1	0
COc1ccccc1CNC(=O)c1cc(C(=O)c2ccccc2C)c[nH]1 [GSK364507]	0
O=C(O)COc1ncnc2cc(-c3ccc4[nH]ncc4c3)sc12	17
CS(=O)(=O)c1ccc(-c2nc3n(c2-c2ccncc2)CCC3)cc1 [SKF-105942]	0
Cc1c(Cn2ccn3c(=O)cc(N4CCOCC4)nc23)cccc1C(F)(F)F [GSK2289044]	17
O=C(Nc1n[nH]c2cc(-c3cccc(F)c3F)ccc12)C1CC1 [SB-733894]	15
Cc1csc(-c2nc(Nc3ccncc3)c3ccccc3n2)n1 [GW869640]	38
Cl.NC(=O)c1cccc(Nc2nccc(Nc3ccc(Oc4cccc(Cl)c4)c(Cl)c3)n2)c1 [GW659008]	0
O=C1NC(=O)C(N2CCc3ccccc32)=C1c1ccccc1Cl [SB-373598]	0

Compound	%Inh [%]
COC(=O)c1c(-c2ccccc2)c2cc(C(=O)O)ccc2c(=O)n1Cc1ccccc1	7
Cc1cc(-c2ccc3c(c2)CC[C@@H](N[C@@H](C)c2ccccc2)C3)cnc1N.Cl [GW412617]	0
Nc1ncnc2[nH]c(-c3ccccc3)nc12 [AH5015]	1
O=C(Nc1n[nH]c2nc(-c3nccs3)c(Br)cc12)C1CC1 [SB-742251]	0
Cc1ccccc1-n1cnc2c(N)ncnc21 [SKF-97510]	0
Clc1cc(Cl)cc(Nc2ccnc(Nc3cc(Cl)cc(Cl)c3)n2)c1 [GSK175726]	0
Cn1ccc2ncnc(Oc3ccc(Nc4nc5ccccc5[nH]4)cc3)c21	0
CCCc1ccc(S(=O)(=O)NC2CCN(c3ccnc(Nc4ccc(F)cc4)n3)C2)cc1 (stereo not drawn) [GSK1379715]	0
COc1cc2nccc(Nc3ccc(NC(=O)c4ccc(C)cc4)c(O)c3)c2cc1OC.Cl [GW440132]	0
CCn1c(-c2ccccn2)nc2cnccc21 [SB-736398]	0
Cl.O=C(Nc1cccc(-c2nn3ncccc3c2-c2ccnc(Nc3cccnc3)n2)c1)c1c(F)cccc1F [GSK312879]	10
Cc1ccc(NC(=O)Nc2cccc(Cl)c2)cc1-c1ccc(C(=O)Nc2ccncc2)cc1 [GSK1398468]	0
O=C(Nc1ccc2c(c1)OCO2)NC1CCN(c2ccnc(Nc3ccc(F)cc3)n2)C1 (stereo not drawn) [GSK1379724]	0
COc1ccc(Nc2nccc(NCCNC(=O)Nc3ccccc3F)n2)cc1 [GSK1379901]	0
COc1ccc(Nc2nccc(-c3cccc(NC(=O)c4cc5cc(F)ccc5[nH]4)c3)n2)cc1 [GSK1229782]	22
Cc1cc(N2Cc3ccccc3C2)nc(Nc2ccc(S(=O)(=O)N3CCOCC3)cc2)n1.Cl [GSK1669917]	0
COc1ccc(CNC(=O)NC2CCN(c3ccnc(Nc4cc(OC)c(OC)c(OC)c4)n3)C2)cc1 (stereo not drawn) [GSK1379748]	0
Cc1ccc(-c2cc(-c3c[nH]nc3-c3ccccn3)ccn2)cc1 [GW684088]	0
